# Data as given in paper PMC12136788.
# Substitutions are numbered along the chain they refer to. The full ranking holds about 5,800 sequences; the median of “enrichment r” is about 0.54, and the highest 2% start at about 16. This excerpt belongs to a sample that is enriched for the highest values.
# B1: chr10:113908677:113908778:+|3pUTR|ENSG00000196865|unk|total|mutant (ssRNA)
# RNA: GGGAGUUCUACAGUCCGACGAUCAGCUAUGCUCCUUACUUACUUCUUUUAUUAUAAACAAAUUCCUUUGCUUUGGCUGAUACCCGCUGAGUCAUUGAUCAUCAUUGGUACCAUGAUAUUGUAAUCUAUGCUGCUAUUUGGCACCAACAGAGGAUUGAGCAUCA
# B2: chr1:229632307:229632408:+|CDS|ENSG00000135763|unk|total|mutant (ssRNA)
# RNA: GGGAGUUCUACAGUCCGACGAUCAUUUUAUAAGAAAAAGCUUGAACUGAAGGAAGAUAUUGUUGAAAGGCUUUGGAUCUAUACCGAUAACAUUUUACACCGCAGAAAAUUGCAGAAUCUCCUCAAGAAUGGAAAGACCAUUAACAACAGAGGAUUGAGCAUCA
# B3: chr8:94436494:94436868:-|CDS|ENSG00000265817|control|control|control (ssRNA)
# RNA: GGGAGUUCUACAGUCCGACGAUCAAUAGUAGAAAAGAAUAGAUGUUGGGAUAUCAUAGCAGUUAACUAUAAUGCAAUUGGAGUAGACCGCCCUCCUCGAACAGCACAGGGCCUACGCACCCUUUAUAAAAGGCUCAAAGAAUACAACAGAGGAUUGAGCAUCA
# B4: chr6:75256125:75256201:-|CDS_3pUTR|ENSG00000112697|msi1_unk|total|mutant (ssRNA)
# RNA: GGGAGUUCUACAGUCCGACGAUCUUUGGGGAUUGCUUACAUCGCUGUUGGAUCCAUCUCCUUCCUUCUGGGAGUUGUACUGCCCGUAAUUAAUCAUAAAUACCGAAACAGCCGUAAUACAGCUGACAUUACCAUUUAAUUUUACAACAGAGGAUUGAGCAUCA
# B5: chr1:113764432:113764533:-|3pUTR|ENSG00000081019|msi1|FALSE|bound_elsewhere (ssRNA)
# RNA: GGGAGUUCUACAGUCCGACGAUCAAAAUAUUCUGAAAUAGGUUAAAUCUUAUAUAAAUAUUACUUUGUGCAAUAUUGUUGUGUAGUUAAAUGCAUAUUAGCAAAGUAUAGAGGUCACUGUGUAAACCGAUAGAAAAGUAACCACAACAGAGGAUUGAGCAUCA
# B6: chr1:113764432:113764533:-|3pUTR|ENSG00000081019|msi1|total|mutant (ssRNA)
# RNA: B5 RNA with U38C, A39C, U83C, A84C, U98C, A99C, U108C, A109C, U130C, A131C
# B7: chr10:92030311:92030412:+|3pUTR|ENSG00000095564|unk|FALSE|unique (ssRNA)
# RNA: GGGAGUUCUACAGUCCGACGAUCAUAUAAGAUUGAAACUGUAAAAUAUAUGCAACUGUGUGUUAUUUGUAGGAAAUGGUCACUAGAAAGAGCAAAAGAUUAUUCAGGUAUACAGGUUUUUUUUCAUUGUUUAGGAUUUUAACUCAACAGAGGAUUGAGCAUCA
# B8: chr5:113019263:113019364:+|3pUTR|ENSG00000172795|msi1|FALSE|unique (ssRNA)
# RNA: GGGAGUUCUACAGUCCGACGAUCCUCAACUGUGAAUGAAAUUUAGAAAGAUAAUUCUUCAGCAGUUGGUUGAUUAGAUGGGUUAGUGCUUUUGGAAUAUAUAACAGUAGACUUGUAUUCUUUAUGCACUAUACAUAUGAUACGCAACAGAGGAUUGAGCAUCA
# B9: chr6:75256125:75256201:-|CDS_3pUTR|ENSG00000112697|msi1_unk|FALSE|overlapping (ssRNA)
# RNA: B4 RNA with C83U, C84A, C102U, C103A, C111U, C112A
# B10: ENSG00000070961:be:win_6151|3pUTR|ENSG00000070961|bound_else_gene|NA|bound_elsewhere_windowed (ssRNA)
# RNA: GGGAGUUCUACAGUCCGACGAUCCAAUCACUUUUUCUCUUUUAUCCUCUAACCAAAAAAUUGUUUAAUUUUGCAUCCCAAAUGUUUUUAAUCUUUGUAUAUUUUUUAAAAAUCCUUUUCUCCUCAUCAUUGCCUUUUUUGUGGCAACAGAGGAUUGAGCAUCA
# B11: chr11:101473508:101473773:-|CDS|ENSG00000137672|control|control|control (ssRNA)
# RNA: GGGAGUUCUACAGUCCGACGAUCUCCUCAAAUAAUAUCUGAAGGUCUUUAUGCAAUUGCUGUAGUUUUAAGUUUCUCUAGGAUAGCUUAUAUUUUACCAGCAAAUGAAAGCUUUGGACCUCUGCAGAUAUCACUUGGAAGAACCAACAGAGGAUUGAGCAUCA
# B12: ENSG00000070961:be:win_6101|3pUTR|ENSG00000070961|bound_else_gene|NA|bound_elsewhere_windowed (ssRNA)
# RNA: GGGAGUUCUACAGUCCGACGAUCUAAAGAUCUUGGAUCCCAUUAUAUAGUAUGUAUAGCUGAAAUCUGUAAUUCAAUCACUUUUUCUCUUUUAUCCUCUAACCAAAAAAUUGUUUAAUUUUGCAUCCCAAAUGUUUUUAAUCUCAACAGAGGAUUGAGCAUCA
# B13: ENSG00000070961:be:win_1201|CDS|ENSG00000070961|bound_else_gene|NA|bound_elsewhere_windowed (ssRNA)
# RNA: GGGAGUUCUACAGUCCGACGAUCAAAAGACCAUGGCUUGCUGAGUGCACACCAAUUUAUAUACAAUACUUUGUGAAGUUCUUCAUUAUUGGAGUUACAGUUUUAGUGGUCGCAGUGCCAGAAGGUCUUCCACUUGCAGUCACGCAACAGAGGAUUGAGCAUCA
# B14: chr5:150401636:150402250:-|three_prime_utr|ENSG00000019582|control|control|control (ssRNA)
# RNA: GGGAGUUCUACAGUCCGACGAUCCUGCUGCCCAAUCUCCAUCUGUCAACAGGGGCGUGAGGUCCCAGGAAGUGGCCAAAAGCUAGACAGAUCCCCGUUCCUGACAUCACAGCAGCCUCCAACACAAGGCUCCAAGACCUAGGCCAACAGAGGAUUGAGCAUCA
# B15: chr5:40972473:40972581:+|CDS|ENSG00000112936|unk|FALSE|unique (ssRNA)
# RNA: GGGAGUUCUACAGUCCGACGAUCAAAACCUUUCUACACAGUUGGUGAGAAGGUGACUGUUUCCUGUUCAGGUGGCAUGUCCUUAGAAGGUCCUUCAGCAUUUCUCUGUGGCUCCAGCCUUAAGUGGAGUCCUGAGAUGAAGAACAACAGAGGAUUGAGCAUCA
# B16: ENSG00000096070:stop:overlap|stop_codon|ENSG00000096070|stop_codon|NA|stop_codon (ssRNA)
# RNA: GGGAGUUCUACAGUCCGACGAUCAGAAGGAUCCUGCACACAUCUUCGCAGAACCAGUCAACUUGAGUGAGGUUUUAUAUGUUUAGGUUCCAGAUUACCUGGAAUUCAUAUCCAAGCCAAUGGAUUUUUCUACUAUGAGGCGGACAACAGAGGAUUGAGCAUCA
# B17: chr16:3436009:3436110:-|3pUTR|ENSG00000167981|unk|total|mutant (ssRNA)
# RNA: GGGAGUUCUACAGUCCGACGAUCAUUAAAAUGAAGGCUCUUGCUAAAGUUAUUUUAAUUUUGUUUACGCCGUUUCUGACUUUCCGAAGGAGGAGAAUUUAUUUAUAUUUUGCCAGUUCUGCAGACAUAUCCCGGAAAGUAAAUCAACAGAGGAUUGAGCAUCA
# B18: chr13:42886387:42888493:-|three_prime_utr|ENSG00000133106|control|control|control (ssRNA)
# RNA: GGGAGUUCUACAGUCCGACGAUCCAUAUUUAAUCUCUACUGCCAGGGAAAUGCUACAUUAUUUUUCUAAUUGGAAGUAUAAUUAGAGUGAUGUUGGUAGGGUAGAAAAAGAGGGAGUCACUUGAUGCUUUCAGGUUAAUCAGACAACAGAGGAUUGAGCAUCA
# B19: chr15:67202635:67202736:-|3pUTR|ENSG00000103591|msi1|FALSE|unique (ssRNA)
# RNA: GGGAGUUCUACAGUCCGACGAUCUGCCAAAAUUGCCCUUAUCAUGUUGGCUGCCUGACUUGUUUAUAGGGUCCCCUUAAUUUUAGUUUUUAGUAGGAGGUUAAGGAGAAAUCUUUUUUUUCCUCAGUAUAUUGUAAGAGAGUGCAACAGAGGAUUGAGCAUCA
# B20: chr1:16124349:16124452:-|3pUTR|ENSG00000142627|msi1|FALSE|unique (ssRNA)
# RNA: GGGAGUUCUACAGUCCGACGAUCUUUGUUUUGUUGGACAUUUUUUUCGAAUCUUAAUUUAUUAUUUUUUUUAUAUUUAUUGUUAGAAAAUGACUUAUUUCUGCUCUGGAAUAAAGUUGCAGAUGAUUCAAACCGAUCUUGGCUCAACAGAGGAUUGAGCAUCA
# B21: chr3:46835109:46836203:-|three_prime_utr|ENSG00000160808|control|control|control (ssRNA)
# RNA: GGGAGUUCUACAGUCCGACGAUCUGAAGGCACAAGCUGUUCCAGUAUAAUAAAGAAAAUAAUUAAAUUAAGAAAAGUUAUACUAGAAAUAAGAUAUAGGUAUGAUUAUUAUUAAUCAUUAGUUUGUAGUAUUACUUUGUUCUACAACAGAGGAUUGAGCAUCA
# B22: chr1:183143318:183143419:+|3pUTR|ENSG00000135862|msi1|total|mutant (ssRNA)
# RNA: GGGAGUUCUACAGUCCGACGAUCACAUCCUGUGCCAAAGGUAUUGGUCAUUCCGAAUGUCGGCCGCCAUCCAUCAGUGCUUUCCGUUAUUAUGAGUGCCGGACACUGAGCCAUCCGUGGGUCAGGAUGCAAUUAUUUAUAAAACAACAGAGGAUUGAGCAUCA
# B23: chr16:3436009:3436110:-|3pUTR|ENSG00000167981|unk|FALSE|unique (ssRNA)
# RNA: B17 RNA with C69U, C70A, C83U, C84A, C131U, C132A
# B24: chr15:67202635:67202736:-|3pUTR|ENSG00000103591|msi1|total|mutant (ssRNA)
# RNA: B19 RNA with U66C, A67C, U83C, A84C, U90C, A91C, U93C, A94C
# B25: chr1:183143318:183143419:+|3pUTR|ENSG00000135862|msi1|FALSE|unique (ssRNA)
# RNA: B22 RNA with C52U, C53A, C63U, C64A, C83U, C84A, C98U, C99A
# B26: ENSG00000070961:be:win_4051|3pUTR|ENSG00000070961|bound_else_gene|NA|bound_elsewhere_windowed (ssRNA)
# RNA: GGGAGUUCUACAGUCCGACGAUCAUUUCUGCUGUUGGCUGUUAAUAAUUUGGAUUAUUUAUGUUUAUAAAUGAUACAGAUCUGUUUACAAGGUUUGUAGAUACUUUUUUUGUUCCUGUUCAUAGAUGGGAAGCUUCCUUAUAACAACAGAGGAUUGAGCAUCA
# B27: chr6:1612588:1612689:+|3pUTR|ENSG00000054598|msi1|FALSE|unique (ssRNA)
# RNA: GGGAGUUCUACAGUCCGACGAUCUUUAUUCAUGGACUUGUUUUAAAAUGUAAAUUGCAACAUAGUAAUUUAUUUUUAAUUUGUAGUUGGAUGUCGUGGACCAAACGCCAGAAAGUGUUCCCAAAACCUGACGUUAAAUUGCCUCAACAGAGGAUUGAGCAUCA
# B28: chr3:100749155:100750494:-|three_prime_utr|ENSG00000154175|control|control|control (ssRNA)
# RNA: GGGAGUUCUACAGUCCGACGAUCUGCCGCAUUCAUUUAAAGCUAUUUUGUUUACUAUGUAUAAAAGUCUACAAUCUAAUUAAUAGCAAUACUAGAUGUUUAUUAUUAGAAAAGAUUGCUGAGAGUAUUUAUCAGGUUUUACAACAACAGAGGAUUGAGCAUCA
# Biological target: MSI1 full-length (mouse, UniProt Q61474 1-362)
# Sequence (Q61474 whole entry): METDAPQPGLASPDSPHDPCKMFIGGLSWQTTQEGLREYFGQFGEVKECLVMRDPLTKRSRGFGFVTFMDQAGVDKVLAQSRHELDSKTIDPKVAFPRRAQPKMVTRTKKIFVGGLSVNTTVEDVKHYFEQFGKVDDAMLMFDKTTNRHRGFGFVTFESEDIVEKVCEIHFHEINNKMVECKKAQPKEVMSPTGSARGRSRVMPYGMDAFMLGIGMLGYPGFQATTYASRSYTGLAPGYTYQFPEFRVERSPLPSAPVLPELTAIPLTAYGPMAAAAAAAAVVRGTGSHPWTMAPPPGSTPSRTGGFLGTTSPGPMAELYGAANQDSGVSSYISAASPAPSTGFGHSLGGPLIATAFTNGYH
# Experiment: nsRBNS (natural sequence RNA bind-n-seq); RBNS binding buffer (assumed for nsRBNS): 25 mM Tris pH 7.5, 150 mM KCl, 3 mM MgCl2, 0.01% Triton X-100, 500 ug/ml BSA, 20 U/ml SUPERase-In, 4 C; UNK is unkempt and MSI1 is Musashi-1; names of the RNAs are library labels; protein concentration not given here; high values mean tight binding
row,Binder,binding signal [enrichment R]
1,B1,3.24
2,B2,0.623
3,B3,28.2
4,B4,0.387
5,B5,51.3
6,B6,0.583
7,B7,6.54
8,B8,1.92
9,B9,18.4
10,B10,3.25
11,B11,1.39
12,B12,30
13,B13,1.51
14,B14,0.462
15,B15,0.339
16,B16,0.383
17,B17,0.68
18,B18,0.46
19,B19,32.9
20,B20,4.58
21,B21,24.8
22,B22,0.319
23,B23,19.1
24,B24,0.438
25,B25,34.2
26,B26,1.02
27,B27,0.311
28,B28,4.63
